# The full ranking holds about 33,000 sequences; the median of “E-score (-0.5 to 0.5)” is about -0.032, and the highest 2% start at about 0.36. This excerpt belongs to a sample that is enriched for the highest values.
# Molecular target: T1, Sko1 (UniProt Q02100)
# T1 sequence: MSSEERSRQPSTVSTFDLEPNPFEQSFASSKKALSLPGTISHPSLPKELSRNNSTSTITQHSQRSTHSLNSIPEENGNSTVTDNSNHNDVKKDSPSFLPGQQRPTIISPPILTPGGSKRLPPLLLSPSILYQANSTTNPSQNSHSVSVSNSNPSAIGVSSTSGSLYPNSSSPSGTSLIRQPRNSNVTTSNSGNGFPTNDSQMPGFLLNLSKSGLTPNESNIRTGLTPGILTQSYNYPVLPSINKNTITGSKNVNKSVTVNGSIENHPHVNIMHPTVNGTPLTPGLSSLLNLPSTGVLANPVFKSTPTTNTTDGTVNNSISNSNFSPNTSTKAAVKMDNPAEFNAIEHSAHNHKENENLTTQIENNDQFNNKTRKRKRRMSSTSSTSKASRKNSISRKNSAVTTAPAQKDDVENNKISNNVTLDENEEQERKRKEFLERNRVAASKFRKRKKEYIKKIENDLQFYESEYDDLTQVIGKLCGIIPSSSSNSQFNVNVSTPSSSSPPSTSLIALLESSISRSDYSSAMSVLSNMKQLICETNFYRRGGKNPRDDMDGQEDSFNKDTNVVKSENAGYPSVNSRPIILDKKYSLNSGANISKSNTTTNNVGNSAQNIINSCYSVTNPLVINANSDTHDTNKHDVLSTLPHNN
# Assay: PBM E-score (8-mer binding enrichment) (E-score (-0.5 to 0.5)); higher = stronger / more preferred TF binding
# Conditions: protein concentration: 200 nM; construct: GST-full length
# Experimental: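 Universal 'all 10-mer' protein binding microarrays (Agilent AMADID 015681) probed with GST-tagged S. cerevisiae TFs (full-length or DBD) made by in vitro transcription/translation (PURExpress), about 100-200 nM. Bound TF was detected with fluorescent anti-GST. Each ungapped 8-mer (which stands for itself and its reverse complement) is scored by the PBM enrichment score (E-score), a modified Wilcoxon-Mann-Whitney statistic from -0.5 to +0.5, computed with the Universal PBM Analysis Suite. Scale: above 0.35 generally sequence-specific binding.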
row,Sequence,PBM E-score
1,TCCGTCGA,-0.0164
2,CAGCTGAC,0.0244
3,ACGTCGAA,0.292
4,AGGCGTAA,0.206
5,GCGGAATA,0.0622
6,GTTACTCA,0.0403
7,CTGAATAC,0.15
8,ACTTCTAA,-0.0244
9,CGATTACC,-0.0987
10,TCGTCAGA,0.307
11,GTTGCGTA,0.422
12,GGCGTACA,-0.0526
13,CCGTAAGA,-0.0187
14,CCACGTCA,0.477
15,ATCGTCAA,0.287
16,ACTCCACG,0.0133
17,CCCTGATA,-0.149
18,ACGGTTCA,-0.126
19,GTCGCGTA,0.363
20,AGTATGAA,0.0617
21,AAACACGC,0.316
22,ACGGTTTA,-0.0562

row,Sequence,PBM E-score
1,CGTAAGCC,0.203
2,CTCGCAAG,0.0771
3,GCGTGTCA,0.216
4,CTCTGATA,0.0155
5,AGTCTTAA,-0.164
6,CGATGGGA,-0.0417
7,GCAATGAC,0.374
8,TAATGACA,0.364
9,GACGCGTA,0.388
10,CCGCGTCC,-0.00078
11,CTGTCATC,0.0473
12,ATTCGTAA,0.433
13,ATTACGGG,0.206
14,CACCTGGC,-0.0659
15,CGCGACGA,0.125
16,CCTCACCC,-0.148
17,GGGACAAA,-0.0851
18,GGGACATA,-0.139
19,CACGTGGA,0.315
20,AGCGTAAA,0.189
21,GCCTAGAA,-0.121
22,GATTACAC,0.0868

row,Sequence,PBM E-score
1,GGAACGGA,-0.185
2,AGCGTAAC,0.266
3,AAGCACGT,0.389
4,AACTCCAG,-0.205
5,TGACGACA,0.467
6,CCGTACGC,0.0653
7,CCTCATTC,-0.0556
8,ATATTACG,0.465
9,AGAAGCAT,-0.0822
10,CACGTACG,0.406
11,ACCTACGG,-0.217
12,AATCATAC,0.253
13,ACCCACGC,-0.0576
14,AACGTATG,0.431
15,TACGCGCA,0.209
16,CGGTTAAC,0.0142
17,GATACGAA,0.227
18,AGGTTGAC,-0.0293
19,AAGTATCT,0.0671
20,AACGAGTG,0.0243
21,CGGTGACC,-0.172
22,AACGTCAT,0.493

row,Sequence,PBM E-score
1,AAGGTATT,0.131
2,GTGATGAA,0.111
3,ACGTCGTG,0.361
4,ACCTAACT,0.0945
5,CCATTGAG,0.00857
6,CGTCACAA,0.388
7,CGTCGTCC,-0.0443
8,ATCCGTAA,0.0757
9,ACGCGTGA,0.32
10,CGTCAACA,0.323
11,CAGTCATC,-0.204
12,CACGTCGG,0.183
13,ACGCGTCA,0.436
14,CTGACGTA,0.489
15,ACCATTGA,0.0435
16,AAGTAGGC,-0.0531
17,ATGACGCG,0.476
18,ATTGTTGC,0.236
19,GGAGCTAC,-0.112
20,CTTCGTTA,0.161

# Reference: the supplement of paper PMC3334620
